{"source": "PubChem BioAssay (Tox21)", "note": "Results filed as inconclusive are left out. A number with no mark means an inactive call. Activity calls are given as the source filed them. Calls come from the whole dose curve; as a rule, active = well fitted cell-killing curve with a large enough effect in the repeat runs; inconclusive = weak or mixed curves, or effect the other way; inactive = flat fitted curve, though single readings scatter."}
{"experiment": "qHTS assay to identify small molecule antagonists of the estrogen related receptor signaling pathway with the pleiotropic PPARgamma coactivator (PGC) cell viability counter screen (AID 1224822; note: potency is the fitted concentration of half-maximal effect; for viability change, negative = cytotoxic: % is set by controls: 0 for no effect and ±100 for the full control effect)", "settings": "ERR/PGC reporter cell line viability counter screen; series mostly up to 46.1 µM; viability change, negative = cytotoxic: at the top concentration", "in_short": "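Seed PGC/ERR cells (2,000/well); incubate 6 h at 37 C/5% CO2; pin-transfer compounds in DMSO; incubate 17.5 h at 37 C; add CellTiter-Fluor; after 30 min read fluorescence.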", "units": {"viability change, negative = cytotoxic": "%"}}
{"molecule": "CN1Cc2sccc2C(c2ccc(O)c(O)c2)C1", "note": "(stereo not drawn)", "viability change, negative = cytotoxic": -9.93}
{"molecule": "CC(C)COC(=O)OCN1C(=O)CN(CCN2CC(=O)N(COC(=O)OCC(C)C)C(=O)C2)CC1=O", "viability change, negative = cytotoxic": 9.85}
{"molecule": "c1ccc2c(c1)CCC[C@H]2Nc1nc2ccccc2[nH]1", "viability change, negative = cytotoxic": -6.16}
{"molecule": "O=C(Nc1nc2ccccc2n1CCN1CCOCC1)c1cccc([N+](=O)[O-])c1", "viability change, negative = cytotoxic": -21.2}
{"molecule": "O=Nc1c(-c2c(O)[nH]c3cc(Br)ccc23)[nH]c2ccccc12", "Potency": "11.4 µM (active)"}
{"molecule": "CC#CCOC(=O)c1c(C)nc2sc3c(c2c1N)CCC(O)C3", "note": "(stereo not drawn)", "viability change, negative = cytotoxic": -17.1}
{"molecule": "CCCCS(=N)(=O)CC[C@H](N)C(=O)O", "note": "(stereo partly drawn)", "viability change, negative = cytotoxic": 8.24}
{"molecule": "O=c1ccc2ccc(O)c(O)c2o1", "viability change, negative = cytotoxic": 4.86}
{"molecule": "C[C@@H](N)C1CCC(C(=O)Nc2ccncc2)CC1", "note": "(stereo partly drawn)", "viability change, negative = cytotoxic": 5.71}
{"molecule": "Nc1nc2c(cnn2CCc2ccccc2)c2nc(-c3ccco3)nn12", "viability change, negative = cytotoxic": -17}
{"molecule": "Cc1nn(-c2ccccc2)c(C)c1/C=N/N1CCN(Cc2ccccc2)CC1", "viability change, negative = cytotoxic": -3.18}
{"molecule": "NCCCCCCCCCCN", "viability change, negative = cytotoxic": 13.1}
{"molecule": "COc1ccc(CCn2nnnc2C2(c3ccc(C)cc3)CC2)cc1", "viability change, negative = cytotoxic": 1.08}
{"molecule": "COc1cccc(OC)c1OCCNCC1COc2ccccc2O1", "note": "(stereo not drawn)", "viability change, negative = cytotoxic": -9.63}
{"molecule": "Cn1c(=O)c2[nH]c(C3CCCC3)nc2n(C)c1=O", "viability change, negative = cytotoxic": 11.7}
{"molecule": "Clc1ccc(N2CCN(Cc3c[nH]c4ncccc34)CC2)cc1", "viability change, negative = cytotoxic": 2.26}
{"molecule": "CN(C)C(=O)[C@H](O)[C@H](Cc1ccccc1)NC(=O)c1cc2cc(Cl)ccc2[nH]1", "viability change, negative = cytotoxic": 6.7}
{"molecule": "Nc1nc(OCC2CCCCC2)c2[nH]cnc2n1", "viability change, negative = cytotoxic": -6.39}
{"molecule": "NCC(O)(CS(=O)(=O)O)c1ccc(Cl)cc1", "note": "(stereo not drawn)", "viability change, negative = cytotoxic": 7.22}
{"molecule": "OC[C@H]1O[C@@H](n2cnc3cncnc32)[C@H](O)[C@@H]1O", "viability change, negative = cytotoxic": -3.16}
{"molecule": "CNC(=O)[C@H]1O[C@@H](n2cnc3c(NCc4cccc(I)c4)ncnc32)[C@H](O)C1O", "note": "(stereo partly drawn)", "viability change, negative = cytotoxic": -1.81}
{"molecule": "O=C1NC(=O)C(c2ccccc2[N+](=O)[O-])=C1Nc1ccc(O)c(Cl)c1", "viability change, negative = cytotoxic": -6.25}
{"molecule": "N[C@H](CCCP(=O)(O)O)C(=O)O", "viability change, negative = cytotoxic": 7.82}
{"molecule": "O=c1[nH]c2cc(C(F)(F)F)ccc2n1-c1cc(C(F)(F)F)ccc1O", "viability change, negative = cytotoxic": -11.7}
{"molecule": "O=C(O)c1ccccc1Nc1cccc(OCc2ccc3ccccc3n2)c1", "viability change, negative = cytotoxic": -4.2}
{"molecule": "O=c1[nH]c(=S)[nH]c(-c2ccccc2)c1Cc1c(O)ccc2ccccc12", "viability change, negative = cytotoxic": -7.72}
{"molecule": "COc1cc(/C=C(\\C#N)C(=O)c2ccc(O)c(O)c2)cc(I)c1O", "viability change, negative = cytotoxic": -4.39}
{"molecule": "CC(=O)[C@H]1CCC2C3CC=C4C[C@@H](OS(=O)(=O)O)CC[C@]4(C)C3CC[C@@]21C", "note": "(stereo partly drawn)", "viability change, negative = cytotoxic": 9.66}
{"molecule": "CC(C)(CO)Cc1cc(C(C)(C)C)c(O)c(C(C)(C)C)c1", "viability change, negative = cytotoxic": -2.81}
{"molecule": "NC(=Nc1ccccc1)NC(=O)c1nc(Cl)c(N)nc1N", "viability change, negative = cytotoxic": -16}
{"molecule": "Nc1nc(SCc2ccc([N+](=O)[O-])cc2)c2ncn([C@@H]3O[C@H](CO)C(O)[C@H]3O)c2n1", "note": "(stereo partly drawn)", "viability change, negative = cytotoxic": 6.78}
{"molecule": "CC(/C=C/c1cccc(Oc2ccc(F)cc2)c1)N(O)C(N)=O", "note": "(stereo not drawn)", "viability change, negative = cytotoxic": -2.62}
{"molecule": "c1ccc2c(c1)CC(N1CCN(c3cccc4c3OCCO4)CC1)C2", "viability change, negative = cytotoxic": -7.33}
